Results: PubChem BioAssay
The source made the active and inactive calls. Unless noted, no rule for the calls is given here.

Tests used:
[1] = resazurin metabolic signal in HepG2 cells – cell-based, resazurin fluorescence, 24 h, PK04 Diversity Set, profiling panel (AID 1172); details: HepG2 viability, higher = more signal; also: test concentration not given here
[2] = budding yeast growth changes without added modifier – OD600, strain BY4716, 24 h, basal condition, primary screen (AID 1173); details: S. cerevisiae BY4716 growth, OD600, 24 h; higher = more signal, called active from +8 up or from −8 down
[3] = viability profiling in MM1S myeloma cells – cell-based, resazurin fluorescence, basal, 24 h, PK04 Diversity Set, profiling panel (AID 1174); details: higher = more signal, called active from +8 up or from −8 down;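 also: MM1S multiple myeloma cell line; test concentration not given here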
[4] = biological target: Dihydroorotate dehydrogenase (quinone), mitochondrial (Plasmodium falciparum (isolate 3D7)) (UniProt Q08210); assay: inhibition of P. falciparum DHODH – biochemical, C-terminal His tag, absorbance 600 nm, primary screen (AID 1175); details: PfDHODH enzyme, DCIP absorbance 600 nm; higher = more signal, called active from +8 up or from −8 down;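 also: recombinant parasite enzyme with a five histidine tag at its C terminus; test concentration not given here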
Dihydroorotate dehydrogenase (quinone), mitochondrial (Plasmodium falciparum (isolate 3D7)), sequence (Q08210 whole entry, looked up): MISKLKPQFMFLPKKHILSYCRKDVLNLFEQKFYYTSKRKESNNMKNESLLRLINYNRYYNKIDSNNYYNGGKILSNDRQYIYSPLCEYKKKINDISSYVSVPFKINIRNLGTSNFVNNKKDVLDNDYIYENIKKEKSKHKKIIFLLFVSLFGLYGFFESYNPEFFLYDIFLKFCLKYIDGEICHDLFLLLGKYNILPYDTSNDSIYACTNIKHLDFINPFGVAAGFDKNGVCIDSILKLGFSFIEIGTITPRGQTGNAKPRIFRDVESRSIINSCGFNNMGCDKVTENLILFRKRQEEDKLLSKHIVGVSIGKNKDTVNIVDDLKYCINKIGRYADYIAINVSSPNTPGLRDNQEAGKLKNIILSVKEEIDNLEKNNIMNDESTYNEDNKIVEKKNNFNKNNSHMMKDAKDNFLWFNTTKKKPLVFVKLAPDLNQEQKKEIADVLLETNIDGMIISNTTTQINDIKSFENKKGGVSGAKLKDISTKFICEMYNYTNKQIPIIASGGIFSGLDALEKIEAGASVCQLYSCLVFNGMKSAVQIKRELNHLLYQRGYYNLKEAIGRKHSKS

[5] = inhibition of PAO1 biofilm formation – strain PAO1, LB-PBS medium, absorbance 600 nm, primary screen (AID 1176); also: test concentration not given here; details: P. aeruginosa PAO1 growth/biofilm, A600, 12 h; higher = more signal
[6] = growth modulation of vineyard yeast isolate – strain RM11-1a, OD600, basal, 24 h, primary screen (AID 1177);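 also: cultures grown under basal conditions with no added stressor; test concentration not given here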; details: S. cerevisiae RM11-1a growth, OD600, 24 h; higher = more signal, called active from +8 up or from −8 down
[7] = growth of efflux-deficient E. coli DRC39 – strain DRC39, OD650, 24 h, E. coli filamentation inducers, primary screen (AID 1178);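 also: growth measured as culture turbidity by optical density at 650 nm; test concentration not given here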; details: E. coli DRC39 acrAB, higher = more signal, called active from +8 up or from −8 down
[8] = growth of efflux-deficient E. coli DRC39 – strain DRC39, OD650, 48 h, E. coli filamentation inducers, primary screen (AID 1179);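 also: screen aims at cell division blockers that make cells filament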; details: E. coli DRC39 delta-acrAB growth, higher = more signal, called active from +8 up or from −8 down
[9] = viability profiling in RPMI8226 myeloma cells – cell-based, resazurin fluorescence, basal, 24 h, PK04 Diversity Set, profiling panel (AID 1180); details: higher = more signal;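 also: RPMI8826 multiple myeloma cell line at 5000 cells per well; test concentration not given here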
[10] = biological target: E3 ubiquitin-protein ligase XIAP (Homo sapiens) (UniProt P98170); assay: small molecules binding XIAP protein – biophysical, small-molecule microarray, fluorescence 635 nm, primary screen (AID 1181); details: higher = more signal;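 also: score merges 667 nm emission and signal to noise over triplicate slides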
E3 ubiquitin-protein ligase XIAP (Homo sapiens), sequence (P98170 whole entry, looked up): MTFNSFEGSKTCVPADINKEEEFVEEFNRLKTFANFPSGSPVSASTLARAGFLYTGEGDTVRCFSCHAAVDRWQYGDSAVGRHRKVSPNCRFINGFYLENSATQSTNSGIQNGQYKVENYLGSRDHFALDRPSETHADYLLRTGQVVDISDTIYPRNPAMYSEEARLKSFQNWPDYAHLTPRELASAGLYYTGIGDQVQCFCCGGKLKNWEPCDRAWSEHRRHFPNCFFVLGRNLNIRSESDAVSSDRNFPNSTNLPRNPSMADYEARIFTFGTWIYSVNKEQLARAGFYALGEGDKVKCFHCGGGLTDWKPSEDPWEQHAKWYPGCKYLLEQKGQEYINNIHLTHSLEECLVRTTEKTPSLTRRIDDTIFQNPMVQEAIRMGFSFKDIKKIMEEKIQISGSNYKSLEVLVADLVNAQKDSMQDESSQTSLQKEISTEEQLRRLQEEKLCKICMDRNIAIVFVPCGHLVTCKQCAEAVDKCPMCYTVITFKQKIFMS

C[C@H]1CC[C@H]2C(=O)O[C@H](CO)CN2[C@@H]1c1ccc(Br)cc1
z-score [1]: 0.72 | z-score [2]: -8.2 (active) | z-score [3]: 0.678 (inactive) | composite z-score [4]: 0.586 (inactive) | z-score [5]: 0.441 (inactive) | z-score [6]: -0.356 (inactive) | z-score [7]: 0.342 (inactive) | z-score [8]: -0.016 (inactive) | z-score [9]: -0.817 | composite z-score [10]: 0.0733

CC(CCN1CCc2nc(-c3ccccc3)c(-c3ccccc3)cc2C1)=NO[C@@H](C)c1cc(-c2c(C)cc(C)cc2C)no1
z-score [1]: -0.377 | z-score [2]: -1.7 (inactive) | z-score [3]: 0.553 (inactive) | composite z-score [4]: -2.15 (inactive) | z-score [5]: -0.634 (inactive) | z-score [6]: -0.482 (inactive) | z-score [7]: -1.04 (inactive) | z-score [8]: -1.01 (inactive) | z-score [9]: 0.812 | composite z-score [10]: -0.209

O=C(NN=C1C[C@@H](O)[C@@H](O)[C@@H]2[C@@H]3C(=O)N(c4ccc(F)cc4F)C(=O)[C@@H]3CC[C@H]12)OCc1ccccc1
z-score [1]: 2.08 | z-score [2]: -0.814 (inactive) | z-score [3]: 1.23 (inactive) | composite z-score [4]: -0.25 (inactive) | z-score [5]: -0.258 (inactive) | z-score [6]: -1.35 (inactive) | z-score [7]: 0.574 (inactive) | z-score [8]: 0.573 (inactive) | z-score [9]: 0.86 | composite z-score [10]: -0.152

C=CC[C@@H]1C=C[C@H](ON=C(C)CCN2CCCCc3nc(C)c(C)cc32)[C@@H](CO)O1
z-score [1]: 0.162 | z-score [2]: 0.399 (inactive) | z-score [3]: -0.201 (inactive) | composite z-score [4]: -0.923 (inactive) | z-score [5]: 0.323 (inactive) | z-score [6]: 0.334 (inactive) | z-score [7]: -0.275 (inactive) | z-score [8]: -0.681 (inactive) | z-score [9]: -0.103 | composite z-score [10]: 0.183

CC(C)[C@@H](OCc1ccccc1)[C@H](C)C=NOC[C@@H](O)[C@H]1O[C@@H]2OC(C)(C)O[C@@H]2[C@H]1O
z-score [1]: -0.752 | z-score [2]: -0.848 (inactive) | z-score [3]: -0.587 (inactive) | composite z-score [4]: 0.188 (inactive) | z-score [5]: 0.241 (inactive) | z-score [6]: 1.28 (inactive) | z-score [7]: 0.0024 (inactive) | z-score [8]: -1.79 (inactive) | z-score [9]: -0.766 | composite z-score [10]: 0.191

CC(=O)OC[C@H]1O[C@@H](ON=C(C)CCC(=O)OC[C@H]2O[C@H](C#Cc3ccccc3)C=C[C@@H]2Oc2ccc(C)cc2)[C@H](OC(C)=O)[C@@H](OC(C)=O)[C@@H]1OC(C)=O
z-score [1]: 0.0214 | z-score [2]: -0.053 (inactive) | z-score [3]: 0.364 (inactive) | composite z-score [4]: -0.47 (inactive) | z-score [5]: -0.102 (inactive) | z-score [6]: 0.0837 (inactive) | z-score [7]: 0.297 (inactive) | z-score [8]: -0.905 (inactive) | z-score [9]: 0.135 | composite z-score [10]: -0.269

CC(=O)OC[C@H]1O[C@H](CC=NO[C@@H](C)c2cn([C@H](CO)Cc3ccccc3)nn2)C=C[C@@H]1OC(C)=O
z-score [1]: -0.462 | z-score [2]: -0.305 (inactive) | z-score [3]: 0.0157 (inactive) | composite z-score [4]: -2.87 (inactive) | z-score [5]: -0.88 (inactive) | z-score [6]: -0.793 (inactive) | z-score [7]: -0.645 (inactive) | z-score [8]: -1.36 (inactive) | z-score [9]: 0.205 | composite z-score [10]: -0.434

CCOC(=O)CCN1C(=O)[C@H]2[C@H]3[C@H](O)[C@H](O)CC(=NNC(=O)OCc4ccc(OC)cc4)[C@H]3CC[C@H]2C1=O
z-score [1]: 0.0785 | z-score [2]: -3 (inactive) | z-score [3]: -0.451 (inactive) | composite z-score [4]: 0.0913 (inactive) | z-score [5]: 1.07 (inactive) | z-score [6]: -0.595 (inactive) | z-score [7]: -0.653 (inactive) | z-score [8]: -0.652 (inactive) | z-score [9]: -0.244 | composite z-score [10]: 0.12

CC(C)=NO[C@@H](C)c1cn([C@H](CO)Cc2ccccc2)nn1
z-score [1]: -1.27 | z-score [2]: -1.16 (inactive) | z-score [3]: -0.597 (inactive) | composite z-score [4]: -1.44 (inactive) | z-score [5]: 0.0889 (inactive) | z-score [6]: -2.2 (inactive) | z-score [7]: 0.0116 (inactive) | z-score [8]: -1.77 (inactive) | z-score [9]: -1.18 | composite z-score [10]: 0.314

C[C@@H]1CC[C@H]2C(=O)OC(CN3C(=O)c4ccccc4C3=O)CN2[C@H]1c1ccc(Br)cc1 (stereo not given in full)
z-score [1]: 0.462 | z-score [2]: -0.501 (inactive) | z-score [3]: 0.668 (inactive) | composite z-score [4]: 0.639 (inactive) | z-score [5]: -0.27 (inactive) | z-score [6]: 0.183 (inactive) | z-score [7]: 0.786 (inactive) | z-score [8]: 0.467 (inactive) | z-score [9]: 0.685 | composite z-score [10]: -0.0438

CCOC(=O)[C@H](Cc1ccccc1)NC(=O)CCC1CC(OC(=O)NCc2ccc3c(c2)OCO3)CC2(CCCC(COC(=O)NCCCN3CCCC3=O)O2)O1 (stereo not given in full)
z-score [1]: 0.557 | z-score [2]: -0.547 (inactive) | z-score [3]: 0.913 (inactive) | composite z-score [4]: -0.59 (inactive) | z-score [5]: -0.801 (inactive) | z-score [6]: -0.012 (inactive) | z-score [7]: -0.131 (inactive) | z-score [8]: 0.186 (inactive) | z-score [9]: 1.36 | composite z-score [10]: -0.124

CCOC(=O)[C@H](CC(C)C)NC(=O)CCC1CC(OC(=O)NCCc2ccc(F)cc2)CC2(CCCC(COC(=O)NCc3cccc4ccccc34)O2)O1 (stereo not given in full)
z-score [1]: 0.682 | z-score [2]: -1.9 (inactive) | z-score [3]: 1.28 (inactive) | composite z-score [4]: 0.0103 (inactive) | z-score [5]: 0.168 (inactive) | z-score [6]: -0.186 (inactive) | z-score [7]: 0.424 (inactive) | z-score [8]: -0.435 (inactive) | z-score [9]: 1.3 | composite z-score [10]: -0.0939
